Data reported in the supplement of paper PMC10981050.
Several values for one entry are separate records, joined by “and”; a condition that tells them apart may be missing. Identical values can stand only once. Counter-ions that a name gives are not always drawn.

Columns and labels:
Assay in all cases: cell viability relative to vehicle control; higher = less cytotoxic
Conditions in all cases: 10 µM
[1] = system: K562
Method in brief: (§1)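 After removal of identity-inconsistent compounds, the Selleck bioactive, kinase and epigenetic probe libraries were screened on CRISPR-edited mutant clones and isogenic wild-type clones of four leukaemia lines. Plates were 384-well, each well holding 2000 cells in 50 µL medium and receiving a single 10 µM acoustically dispensed dose. CellTiter-Glo luminescence was read 48 h later, after the supernatant was taken off. Genedata Screener was used to express viability as percent of the on-plate vehicle control.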

[2] = system: MARIMO
Method in brief: as §1

[3] = system: MOLM14
Method in brief: as §1

[4] = system: OCI-AML2
Method in brief: as §1

| SMILES | cell viability ([1]; SRSF2 genotype: SRSF2 P95H/wt) | cell viability ([1]; SRSF2 genotype: SRSF2 wt/wt) | cell viability ([2]; SRSF2 genotype: SRSF2 P95H/wt) | cell viability ([2]; SRSF2 genotype: SRSF2 wt/wt) | cell viability ([3]; SRSF2 genotype: SRSF2 P95H/wt) | cell viability ([3]; SRSF2 genotype: SRSF2 wt/wt) | cell viability ([4]; SRSF2 genotype: P95H/wt) | cell viability ([4]; SRSF2 genotype: wt/wt) |
| --- | --- | --- | --- | --- | --- | --- | --- | --- |
| CCn1cc(-c2ccnc3[nH]c(-c4cccc(CN(C)C)c4)cc23)c(-c2ccc(NC(=O)N(C)C)cc2)n1 | 36.2% and 51.2% | 45.9% | 30.3% | 27% | 1.95% | 2.96% | 1.06% | 7.2% |
| Nc1ccc(-c2cccc(C(=O)Nc3cnc4nc(N5CCOCC5)oc4c3)n2)cn1 | 96.8% and 100% | 91.5% | 98.3% | 91.6% | 86% | 87.5% | 103% | 93.7% |
| O=C(C1CCCCC1)N1CC(=O)N2CCc3ccccc3C2C1 (stereo not given) [Praziquantel (Biltricide)] | 105% and 101% | 102% | 109% | 107% | 111% | 109% | 115% | 103% |
| C[N+](C)(C)CC(O)CC(=O)[O-] (racemic) [DL-Carnitine hydrochloride] | 101% and 105% | 98.8% | 98.4% | 106% | 98.1% | 103% | 102% | 101% |
| COC(=O)c1ccc2c(c1)nc(NC(=O)c1ccccc1)n2CCCc1ccccc1 | 77.8% and 75.4% | 79.5% | 70.1% | 91.6% | 87.9% | 93.7% | 64.5% | 68.7% |
| C[C@@H]1CC[C@H]2C(C)(C)[C@H]3C[C@@]12CC[C@@]3(C)O [Cedrol] | 106% and 97.2% | 96.6% | 103% | 107% | 104% | 104% | 98.2% | 112% |
| S=c1[nH]cnc2nc[nH]c12 [Mercaptopurine (6-MP)] | 58.5% and 51.3% | 34.1% | 82.1% | 85.9% | 74.4% | 63.6% | 83.2% | 90% |
| O=C(O)C(Cc1ccccc1[N+](=O)[O-])=NNc1nc(-c2ccc(Cl)c(Cl)c2)cs1 | 95.8% and 93.5% | 87.9% | 94.2% | 114% | 91.8% | 92.2% | 84.8% | 94% |
| CC1(C)C2CCC1(C)C(O)C2 (stereo not given) [Borneol] | 101% and 89.9% | 94.2% | 89.7% | 99.5% | 97.5% | 99.5% | 87.9% | 105% |
| COc1cc(C=CC(=O)CC(=O)C=Cc2ccc(O)cc2)ccc1O [Demethoxycurcumin] | 46.9% and 54.2% | 64.6% | 62.9% | 64.4% | 8.11% | 13.7% | 13.5% | 23.6% |
| O=C(O)[C@]1(Cc2cccc(Nc3nccs3)n2)CC[C@@H](Oc2cccc(Cl)c2F)CC1 | 17.3% and 19.3% | 18.6% | 66.6% | 68.2% | 27.7% | 20.6% | 17.8% | 24.8% |
| Cn1cc(-c2ccc3c(c2)CCN3C(=O)Cc2cccc(C(F)(F)F)c2)c2c(N)ncnc21 | 37.6% and 52.8% | 39.2% | 60.5% | 62.1% | 16.1% | 16% | 26.3% | 28.8% |
| C/C1=C\CC[C@]23O[C@H]2[C@@H](OC3=O)c2c(C)coc2C1 [Linderane] | 109% and 104% | 112% | 104% | 99.6% | 117% | 108% | 103% | 101% |
| CNC(=O)Nc1ccc(-c2nc(N3CC4CCC(C3)O4)c3cnn(C4CCC5(CC4)OCCO5)c3n2)cc1 | 40.7% and 42.8% | 34.4% | 57.6% | 45% | 36% | 28.1% | 29% | 28.7% |
| COc1ccc([C@@H]2CC(=O)c3c(O)cc(O[C@@H]4O[C@H](CO)[C@@H](O)[C@H](O)[C@H]4O[C@@H]4O[C@@H](C)[C@H](O)[C@@H](O)[C@H]4O)cc3O2)cc1O [Neohesperidin] | 109% and 102% | 100% | 97.2% | 102% | 104% | 109% | 116% | 127% |
| O=C(O)CSCC(=O)NC1CCSC1=O (stereo not given) [Erdosteine] | 101% and 96.3% | 97.8% | 101% | 102% | 97.8% | 98% | 89.9% | 96.9% |
| C[C@H]1O[C@@H](O[C@H]2CC[C@@]3(C)[C@@H](CC[C@]4(C)[C@@H]3C=C[C@]35OC[C@@]6(CCC(C)(C)C[C@H]63)[C@H](O)C[C@]54C)[C@]2(C)CO)[C@H](O)[C@@H](O[C@@H]2O[C@H](CO)[C@@H](O)[C@H](O)[C@H]2O)[C@H]1O [Saikosaponin D] | 6.69% and 0.65% | 0.4% | 14% | 3.54% | 0.86% | 0.86% | 10.2% | 12.9% |
| Cc1cccc(-c2[nH]c(C(C)(C)C)nc2-c2ccc3nccnc3c2)n1 | 111% and 95.8% | 99.7% | 108% | 105% | 105% | 101% | 108% | 115% |
| O=C(O)c1ccccc1-c1c2cc(Br)c(=O)c(Br)c-2oc2c(Br)c(O)c(Br)cc12 [Eosin Y Disodium] | 97.2% and 95.8% | 90.1% | 96% | 92.8% | 85.3% | 93.6% | 91.7% | 93.4% |
| C1CNCCNCCNCCN1 [Cyclen] | 100% and 102% | 106% | 107% | 111% | 103% | 103% | 105% | 102% |

| SMILES | cell viability ([1]; SRSF2 genotype: SRSF2 P95H/wt) | cell viability ([1]; SRSF2 genotype: SRSF2 wt/wt) | cell viability ([2]; SRSF2 genotype: SRSF2 P95H/wt) | cell viability ([2]; SRSF2 genotype: SRSF2 wt/wt) | cell viability ([3]; SRSF2 genotype: SRSF2 P95H/wt) | cell viability ([3]; SRSF2 genotype: SRSF2 wt/wt) | cell viability ([4]; SRSF2 genotype: P95H/wt) | cell viability ([4]; SRSF2 genotype: wt/wt) |
| --- | --- | --- | --- | --- | --- | --- | --- | --- |
| Clc1ccccc1C(c1ccccc1)(c1ccccc1)n1ccnc1 [Clotrimazole (Canesten)] | 92.1% and 91.2% | 75.9% | 81.5% | 87.3% | 89.4% | 84.6% | 77.4% | 90% |
| CCC(C)SSc1ncc[nH]1 (stereo not given) | 14.2% and 15.1% | 11.6% | 6.03% | 4.97% | 1.56% | 3.76% | 4.83% | 3.63% |
| CN1CCN(Cc2ccc(NC(=O)Nc3ccc(Oc4cc(NC(=O)C5CC5)ncn4)cc3)cc2C(F)(F)F)CC1 | 21.2% and 19% | 20.5% | 1.8% | 1.13% | 0.31% | 0.31% | 0.36% | 1.73% |
| O=c1cc(-c2ccc(O)c(O)c2)oc2cc(O)cc(O)c12 [Luteolin] | 90.8% and 84.6% | 85.5% | 65.7% | 82.6% | 53% | 57% | 67.3% | 58.9% |
| OCCn1cc(-c2ccc3c(c2)CC/C3=N\O)c(-c2ccncc2)n1 | 110% | 111% | 85% | 73% | 89.8% | 94% | 94.4% | 80.8% |
| Cc1cc(C)c(CNC(=O)c2cc(-c3ccc(CN4CCOCC4)cc3)cc3c2cnn3C2CCCC2)c(=O)[nH]1 | 105% and 117% | 120% | 113% | 111% | 104% | 107% | 111% | 106% |
| CN[C@@H](C)C(=O)N[C@H](C(=O)N1CCC[C@H]1C(=O)N[C@H](C(=O)NCCCCCCNC(=O)[C@@H](NC(=O)[C@@H]1CCCN1C(=O)[C@@H](NC(=O)[C@H](C)NC)C1CCCCC1)C(c1ccccc1)c1ccccc1)C(c1ccccc1)c1ccccc1)C1CCCCC1 | 0.93% and 3.98% | 3.06% | 29.5% | 8.11% | 0.7% | 0.53% | 4.1% | 9.14% |
| CC(C)CN(C[C@@H](O)[C@H](Cc1ccccc1)NC(=O)O[C@H]1CCOC1)S(=O)(=O)c1ccc(N)cc1 [Amprenavir (Agenerase)] | 89.2% and 83.5% | 86.4% | 77.8% | 93.5% | 90.2% | 89.8% | 101% | 99.4% |
| C/C(O)=C(\C#N)C(=O)Nc1ccc(C(F)(F)F)cc1 [Teriflunomide] | 93.8% and 104% | 91.6% | 94.3% | 98.5% | 88.2% | 93.9% | 79.9% | 87.1% |
| O=C(Nc1ccccc1-c1cn2c(CN3CC[C@@H](O)C3)csc2n1)c1ccc2ccccc2c1 | 23.9% and 46% | 39.3% | 57.1% | 65% | 72.4% | 80.5% | 65.3% | 64.4% |
| CC(C)c1onc(-c2c(Cl)cccc2Cl)c1COc1ccc(/C=C/c2cccc(C(=O)O)c2)c(Cl)c1 | 95.1% and 94.7% | 99.7% | 94.5% | 98.6% | 95.5% | 97.3% | 69.3% | 82% |
| C=C[C@@H]1CNC(=S)O1 [Epigoitrin] | 103% and 97.6% | 101% | 91.3% | 93.1% | 101% | 99.2% | 103% | 104% |
| CN/C(=N\CCSCc1nc[nH]c1C)NC#N [Cimetidine (Tagamet)] | 102% and 100% | 98.8% | 102% | 106% | 101% | 102% | 105% | 104% |
| NC(N)=Nc1nc(CSCC/C(N)=N/S(N)(=O)=O)cs1 [Famotidine (Pepcid)] | 105% and 106% | 109% | 111% | 106% | 103% | 107% | 107% | 107% |
| COCCCN1CCC(NC(=O)c2cc(Cl)c(N)c3c2OCC3)CC1 [Prucalopride] | 86.4% and 82% | 81.5% | 85.9% | 91.6% | 87.3% | 88.9% | 80.5% | 88.7% |
| CCCCC1C(=O)N(c2ccccc2)N(c2ccccc2)C1=O [Phenylbutazone (Butazolidin, Butatron)] | 98.1% and 102% | 94.9% | 97.2% | 102% | 98% | 99.9% | 106% | 107% |
| Cn1cc(-c2ccc3ncc(Cc4ccc5ncccc5c4)n3n2)cn1 | 108% and 96.6% | 98% | 102% | 101% | 87.7% | 101% | 72.5% | 79.3% |
| CC(=O)NS(=O)(=O)c1ccc(N)cc1 [Sulfacetamide] | 98.7% and 98.1% | 111% | 90.8% | 96.3% | 103% | 103% | 98.4% | 106% |
| C=C[C@@](C)(/C=C/c1ccc(O)cc1)CCC=C(C)C [Bakuchiol] | 98.5% and 98.7% | 95.3% | 87.8% | 83% | 87.3% | 90.1% | 83.1% | 81.6% |
| O=C(Nc1ccc(OC(F)(F)Cl)cc1)c1cnc(N2CC[C@@H](O)C2)c(-c2cc[nH]n2)c1 [Asciminib (ABL001)] | 12.7% and 19% | 17.1% | 68.4% | 64.5% | 92% | 87.7% | 41.2% | 55% |
